# Assay results as given in PubChem BioAssay.
# Several values for one entry are separate records, joined by “and”; a condition that tells them apart may be missing. Identical values can stand only once. Activity calls are given as the source filed them. Rule as the data show it, unless noted: active = parasite load remaining mostly below about 12% (no sharp cut-off); inactive = mostly above about 10%.
# Legend:
# [1] = P. berghei load reduction in hepatocytes – cell-based, HepG2, luciferase luminescence, HepG2 viability, primary screen (AID 624349);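 also: 100% = mean of DMSO negative control wells on the same plate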; settings: P. berghei liver stage in HepG2, luciferase luminescence, concentration not given here; parasite load remaining: stronger effect = lower value; viability: measured here: HepG2 viability without parasites
# [2] = Wnt pathway potentiators raising nuclear beta-catenin – imaging, WNT3A-conditioned medium, mouse C2C12, NPC library, primary screen (AID 1117326; in the data active = nuclear beta-catenin stimulation mostly above about 4.2%, no sharp cut-off; inactive = mostly below about 10%; also: reference of the scale not given here); settings: stronger effect = higher value
# [3] = stimulators of insulin release from INS-1E, primary screen, cell-based, 5 mM glucose, NPC library (AID 1117329;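 active = compound raises insulin release from rat beta cells at 5 mM glucose, no numeric limit stated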; also: reference of the scale not given here); settings: rat INS-1E insulin secretion, at 10 µM, stronger effect = higher value
# [4] = growth inhibition of GSK3B-pretreated HCT116 cells – cell-based, CellTiter-Glo, 0.2 to 20 µM (AID 1117336;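 active = compounds lowering colon cancer cell viability after pretreatment blocking the GSK3B kinase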); settings: HCT116 viability after GSK3B inhibitor, at 20 µM, stronger effect = higher value
# [5] = inhibition of endothelial tube formation, primary screen, imaging, VEGF stimulated, CD31 staining, tube area, NPC library (AID 1117340;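 active = compound that reduces growth-factor-driven endothelial tube area in a mixed cell culture, no cutoff stated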); settings: VEGF-stimulated ADSC/ECFC co-culture, at 10 µM, stronger effect = higher value
# [6] = GLP1 release stimulators, primary, NCI-H716, NPC library (AID 1117341;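 active = compound raises GLP1 secretion from the human gut endocrine cells, with no numeric limit stated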; also: reference of the scale not given here); settings: NCI-H716 cells, at 10 µM, stronger effect = higher value
# [7] = HCT116 colon cancer cell growth inhibition, primary screen, CellTiter-Glo luminescence, NPC library (AID 1117342;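 active = compounds that lower survival of HCT116 colon cancer cells in the luminescence readout, no numeric limit stated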); settings: at 20 µM (top of the series)
# [8] = reduced SW480 viability measured with CellTiter-Glo, NPC library, primary (AID 1117343;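 active = compounds that lower viability of the colon cancer cells in the luminescence readout, with no numeric limit stated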); settings: CellTiter-Glo luminescence; at 20 µM (top of the series)
# [9] = NPC library primary testing for decreased DLD-1 cell viability via CellTiter-Glo (AID 1117346;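 active = compounds that lower survival of DLD-1 colon cancer cells in the luminescence readout, no cutoff given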); settings: DLD-1 viability, CellTiter-Glo luminescence; at 20 µM (top of the series)
# [10] = target: 6-phosphogluconate dehydrogenase, decarboxylating (Homo sapiens) (UniProt P52209); assay: inhibition of human phosphogluconate dehydrogenase – biochemical, recombinant enzyme, NADPH absorbance, primary screen (AID 1159550;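 active = at least 20% inhibition of 6-phosphogluconate dehydrogenase activity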); settings: recombinant 6PGD, NADPH absorbance 341 nm; at 10 µM; stronger effect = higher value
# 6-phosphogluconate dehydrogenase, decarboxylating (Homo sapiens), sequence (P52209 whole entry, looked up): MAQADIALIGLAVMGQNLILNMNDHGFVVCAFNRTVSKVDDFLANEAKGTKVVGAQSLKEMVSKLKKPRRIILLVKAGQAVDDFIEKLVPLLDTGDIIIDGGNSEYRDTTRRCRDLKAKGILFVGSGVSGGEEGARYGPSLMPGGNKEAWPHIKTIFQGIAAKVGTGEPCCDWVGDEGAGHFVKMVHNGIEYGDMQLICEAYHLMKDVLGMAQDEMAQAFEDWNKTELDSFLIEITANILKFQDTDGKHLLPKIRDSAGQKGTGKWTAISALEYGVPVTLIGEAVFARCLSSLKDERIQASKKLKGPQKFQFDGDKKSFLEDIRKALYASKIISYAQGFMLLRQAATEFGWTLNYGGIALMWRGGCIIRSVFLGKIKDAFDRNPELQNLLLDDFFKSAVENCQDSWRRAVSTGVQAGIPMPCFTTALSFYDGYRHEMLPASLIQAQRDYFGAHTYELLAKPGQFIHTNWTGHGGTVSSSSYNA
Structure (SMILES),parasite load remaining [1],viability [1],nuclear beta-catenin stimulation ([2]; at 10 µM),"nuclear beta-catenin stimulation ([2]; stimulation, at 2 µM) [%]",insulin secretion stimulation [3],viability decrease [4],tube area decrease [5],GLP1 secretion stimulation [6],inhibition of viability [7],viability decrease (inhibition) [8],viability decrease (inhibition) [9],inhibition [10]
CC(C(=O)O)c1ccc(C(=O)c2cccs2)cc1 (centres undefined),81.3% (inactive) and 117% (inactive) and 42.2% (inactive),105% and 68.4% and 94.1%,-2.4% (inactive),-0.7,1.8% (inactive),-5.4% (inactive),-3.5% (inactive),-3.9% (inactive),0.8% (inactive),-1.2% (inactive),0% (inactive),-2.86% (inactive)
COc1ccc(C(=O)CC(=O)c2ccc(C(C)(C)C)cc2)cc1,168% (inactive) and 61% (inactive),84.8% and 202%,-0.4% (inactive),3,1.3% (inactive),-88.8% (inactive),-15.2% (inactive),-3.2% (inactive),15.8% (inactive),18.1% (inactive),16.6% (inactive),-0.365% (inactive)
Oc1c(Cl)cc(Cl)cc1Sc1cc(Cl)cc(Cl)c1O,21.9% (inactive) and 0.17% (inactive),65.4% and 70%,41.4% (active),1.5,5.2% (inactive),99.2% (active),103% (active),23.6% (active),103% (active),113% (active),102% (active),-6.91% (inactive)
CC(=O)NCCCCCC(=O)O,132% (inactive),98.6%,0.2% (inactive),0.7,1.2% (inactive),-17.4% (inactive),-4.2% (inactive),-0.1% (inactive),-1.55% (inactive),24.9% (inactive),-11.9% (inactive),-3.52% (inactive)
CO[C@@]1(NC(=O)C(C(=O)O)c2ccc(O)cc2)C(=O)N2C(C(=O)O)=C(CSc3nnnn3C)CO[C@@H]21 (some centres undefined),95.7% (inactive) and 71.7% (inactive),77.5% and 90.5%,1.6% (inactive),-0.2,-0.4% (inactive),23.9% (inactive),10.2% (inactive),1.3% (inactive),2.9% (inactive),25.1% (inactive),-26% (inactive),3.95% (inactive)
CC[C@]12CCCN3CCc4c(n(c5ccccc45)C(=O)C1)[C@@H]32,191% (inactive) and 75.4% (inactive),102% and 73.8%,35.1% (inactive),6.2,0.1% (inactive),-29% (inactive),100% (active),7.7% (inactive),35.7% (inactive),60% (active),66.2% (active),-5.24% (inactive)
CC1(C)OC(=O)NC1=O,76.1% (inactive) and 103% (inactive) and 63.9% (inactive),96.6% and 74.2% and 92.6%,1.7% (inactive),2.2,0.6% (inactive),-28.6% (inactive),2.9% (inactive),-6.6% (inactive),17.4% (inactive),11.1% (active),-3.2% (inactive),10.2% (inactive)
CCCc1cc(C(N)=S)ccn1,145% (inactive) and 18.2% (inactive),83.8% and 63%,0.2% (inactive),2,-1.7% (inactive),-13.4% (inactive),1% (inactive),-0.6% (inactive),6.7% (inactive),5.3% (inactive),-3.5% (inactive),3.48% (inactive)
NC(=O)c1ccc([N+](=O)[O-])cc1Cl,63.8% (inactive) and 35.2% (inactive),105% and 84.3%,-0.6% (inactive),0.9,-2.1% (inactive),-0.35% (inactive),-35.4% (inactive),0% (inactive),42.7% (inactive),32.9% (inactive),3.8% (inactive),10.9% (inactive)
CC(=O)OC/C=C(C)/C=C/C=C(C)/C=C/C1=C(C)CCCC1(C)C,135% (inactive) and 40.4% (inactive),96.6% and 98.5%,3.8% (inactive),3.9,3% (inactive),-11.9% (inactive),0.2% (inactive),5.9% (inactive),2.7% (inactive),-5.5% (inactive),-3.2% (inactive),-10.8% (inactive)
CCOC(=O)c1ccc(N)cc1,108% (inactive) and 105% (inactive) and 49.4% (inactive),103% and 76.4% and 98.1%,0.3% (inactive),1.2,-1% (inactive),5.65% (inactive),4% (inactive),-0.6% (inactive),7.6% (inactive),87.8% (active),18.2% (inactive),-17.7% (inactive)
O=C(OCc1ccccc1)c1ccccc1,82.1% (inactive) and 33.8% (inactive),68.9% and 89.1%,0.4% (inactive),2.2,0.7% (inactive),-5.3% (inactive),5.6% (inactive),-2.6% (inactive),10.4% (inactive),-12.6% (inactive),-9.1% (inactive),-0.0939% (inactive)
Oc1cccc(O)c1,91.2% (inactive) and 38.4% (inactive),77.8% and 101%,-0.3% (inactive),0.3,-1.9% (inactive),-0.8% (inactive),21% (inactive),-2.3% (inactive),8% (inactive),78.9% (active),2.6% (inactive),-5.12% (inactive)
CN1CCC(OC(c2ccccc2)c2ccccc2)CC1,97.1% (inactive) and 89.2% (inactive) and 61.4% (inactive),96.1% and 75.8% and 94.2%,0.7% (inactive),1.6,6.2% (inactive),-31.3% (inactive),13.8% (inactive),4.2% (inactive),35.4% (inactive),37.7% (inactive),-6.7% (inactive),10.6% (inactive)
Cc1cc2nc3c(=O)[nH]c(=O)nc-3n(C[C@H](O)[C@H](O)[C@H](O)CO)c2cc1C,147% (inactive),99.8%,4.5% (inactive),2.2,0.9% (inactive),-45.7% (inactive),36.1% (inactive),-0.4% (inactive),0.1% (inactive),11.1% (inactive),-5.4% (inactive),-2.13% (inactive)
CCCCCCCCCCCCCCCCOP(=O)([O-])OCC[N+](C)(C)C,146% (inactive) and 43% (inactive),78.6% and 106%,-0.6% (inactive),1.9,0% (inactive),100% (active),12.2% (inactive),2.7% (inactive),100% (active),120% (active),103% (active),17% (inactive)
O=C1C(O)=C(O)C(=O)C(O)=C1O,67.5% (inactive) and 145% (inactive) and 28.2% (inactive),94.1% and 90.9% and 99%,-1.5% (inactive),0.7,1.9% (inactive),-21% (inactive),-10.5% (inactive),-1.5% (inactive),-0.4% (inactive),27.9% (inactive),23.1% (inactive),10.5% (inactive)
CCCCOc1ccc(CC(=O)NO)cc1,13.5% (inactive) and 151% (inactive) and 84.2% (inactive),47.8% and 71.4% and 91%,0% (inactive),0.3,10.6% (inactive),24.3% (inactive),-1.4% (inactive),-1.1% (inactive),12.7% (inactive),35.2% (inactive),11.6% (inactive),-6.77% (inactive)
Nc1ccc(S(=O)(=O)NC(=O)c2ccccc2)cc1,105% (inactive) and 86.8% (inactive) and 33.6% (inactive),105% and 73% and 95.8%,1.5% (inactive),1.1,-1.7% (inactive),-10.1% (inactive),-16.9% (inactive),0.6% (inactive),0.2% (inactive),-9.5% (inactive),-14.3% (inactive),-6.69% (inactive)
O=C(O)c1cc(=O)c2ccccc2o1,136% (inactive),95.8%,-0.2% (inactive),0.2,-2.1% (inactive),-1.35% (inactive),-2.1% (inactive),3.7% (inactive),-9.2% (inactive),6.8% (inactive),1.75% (inactive),-2.11% (inactive)
CCOC(N)=O,148% (inactive) and 51.2% (inactive),85% and 96.6%,2.6% (inactive),7.1,0.8% (inactive),-12.6% (inactive),14.2% (inactive),-2.3% (inactive),3.77% (inactive),5.1% (inactive),-11.6% (inactive),-22.6% (inactive)
CO[C@@]12[C@H](COC(N)=O)C3=C(C(=O)C(C)=C(N)C3=O)N1C[C@@H]1N[C@@H]12,-0.17% (inactive),11%,26.8% (inactive),11.6,0.2% (inactive),106% (active),108% (active),1.2% (inactive),105% (active),124% (active),95.8% (active),-2.77% (inactive)
